# Measurements published in the supplement of paper PMC8728848.
# The entries come from a sample that favours the strongest signals as a whole.
# B1: PkBDPgamma (Plasmodium knowlesi) (protein)
# chain: SAINQIFLQNNVMDKCNDKRKRGERDWDCPTEKDVCIPDRRYQLCMMEITNLVDTDTHFHSDIIFRKSYSRRRLIYDVGGRGDLLLKKYNNVYSEDLCKDIKWSLQDFGDIIMGTDMEGIGYSLVVQNNLRSIFGTGTSAELDRKKWWNDHKKDIWKAMILSVKEKNRYSAWNCKEDVQIKVEPQIYRWIREWGRDYMSEFREQRRKLNEKCEDKLYYSTMLICTLPPCNNACKSYDEWITGKKKQWDVLSTKFSSVKKAQKIETENIARAYDILKQELNGFNEVTFENEINKRDKLYNYFCVCIVQEARKNTQENVKNVGSGVESKAPSSNPINEAVKSSSGEGKVQEDSAHRSVNEGEGKSSTNEADPGSQPGAAASGGGSGGGTGGGVDLAPQMLRELQETNAALQDVRELLRQQVKEITFLKNTVMECDACGGPLDRNLPPLAPLGPTGGWSHPQFEK
# How the values were obtained:
# Experiment in all cases: glycan array binding signal (z-score within array); higher = stronger binding
# Conditions in all cases: glycan notation: IUPAC condensed, linker removed
# [1] = biological target: Fuc(a1-2)Gal(b1-3)GlcNAc(b1-3)GalNAc
# Outline: (§1)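 Glycan array binding is given as a within-array Z-score, which can be read as non-binding when negative. The arrays, 3228 of them, came from the Consortium for Functional Glycomics database and were retained only where the protein sequence was available. Z-scores were averaged across arrays of the same protein sequence at different concentrations or buffers and across linkers.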
# [2] = biological target: Fuc(a1-2)Gal(b1-4)Glc
# Outline: as §1
# [3] = biological target: Fuc(a1-2)Gal(b1-4)GlcNAc(b1-2)[Fuc(a1-2)Gal(b1-4)GlcNAc(b1-4)]Man(a1-3)[Fuc(a1-2)Gal(b1-4)GlcNAc(b1-2)Man(a1-6)]Man(b1-4)GlcNAc(b1-4)GlcNAc
# Outline: as §1
# [4] = biological target: Fuc(a1-2)Gal(b1-4)GlcNAc(b1-3)GalNAc
# Outline: as §1
# [5] = biological target: Fuc(a1-2)Gal(b1-4)GlcNAc(b1-3)[Fuc(a1-3)[Gal(b1-4)]GlcNAc(b1-6)]Gal(b1-4)Glc
# Outline: as §1
# [6] = biological target: Fuc(a1-2)Gal(b1-4)[Fuc(a1-3)]GlcNAc(b1-2)[Fuc(a1-2)Gal(b1-4)[Fuc(a1-3)]GlcNAc(b1-4)]Man(a1-3)[Fuc(a1-2)Gal(b1-4)[Fuc(a1-3)]GlcNAc(b1-2)Man(a1-6)]Man(b1-4)GlcNAc(b1-4)GlcNAc
# Outline: as §1
# [7] = biological target: Fuc(a1-2)[Gal(a1-3)]Gal(b1-4)GlcNAc(b1-2)Man(a1-3)[Fuc(a1-2)[Gal(a1-3)]Gal(b1-4)GlcNAc(b1-2)Man(a1-6)]Man(b1-4)GlcNAc(b1-4)GlcNAc
# Outline: as §1
# [8] = biological target: Fuc(a1-2)[GalNAc(a1-3)]Gal(b1-3)GlcNAc
# Outline: as §1
# [9] = biological target: Fuc(a1-2)[GalNAc(a1-3)]Gal(b1-3)GlcNAc(b1-6)GalNAc
# Outline: as §1
# [10] = biological target: Fuc(a1-2)[GalNAc(a1-3)]Gal(b1-4)GlcNAc(b1-2)Man(a1-3)[Fuc(a1-2)[GalNAc(a1-3)]Gal(b1-4)GlcNAc(b1-2)Man(a1-6)]Man(b1-4)GlcNAc(b1-4)GlcNAc
# Outline: as §1
# [11] = biological target: Fuc(a1-2)[GalNAc(a1-3)]Gal(b1-4)GlcNAc(b1-6)GalNAc
# Outline: as §1
# [12] = biological target: Fuc(a1-3)[Gal(b1-4)]GlcNAc(b1-3)GalNAc
# Outline: as §1
# [13] = biological target: Fuc(a1-4)GlcNAc
# Outline: as §1
# [14] = biological target: Gal(a1-3)Gal(b1-4)GlcNAc
# Outline: as §1
# [15] = biological target: Gal(b1-2)Gal
# Outline: as §1
# [16] = biological target: Gal(b1-3)Gal
# Outline: as §1
# [17] = biological target: Gal(b1-3)GalNAc(b1-4)Gal(b1-4)Glc
# Outline: as §1
# [18] = biological target: Gal(b1-3)GlcNAc(a1-6)Gal(b1-4)GlcNAc
# Outline: as §1
# [19] = biological target: Gal(b1-3)GlcNAc(b1-3)Gal(b1-3)GlcNAc
# Outline: as §1
# [20] = biological target: Gal(b1-3)GlcNAc(b1-3)Gal(b1-4)[Fuc(a1-3)]GlcNAc(b1-6)[Gal(b1-3)GlcNAc(b1-3)]Gal(b1-4)Glc
# Outline: as §1
# [21] = biological target: Gal(b1-3)[Fuc(a1-4)]GlcNAc(b1-6)GalNAc
# Outline: as §1
# [22] = biological target: Gal(b1-4)GlcNAc(b1-3)Gal(b1-4)GlcNAc(b1-2)[Gal(b1-4)GlcNAc(b1-3)Gal(b1-4)GlcNAc(b1-6)]Man(a1-6)[Gal(b1-4)GlcNAc(b1-3)Gal(b1-4)GlcNAc(b1-2)Man(a1-3)]Man(b1-4)GlcNAc(b1-4)GlcNAc
# Outline: as §1
# [23] = biological target: Gal(b1-4)GlcNAc(b1-3)Gal(b1-4)GlcNAc(b1-3)Gal(b1-4)GlcNAc(b1-2)Man(a1-3)[Gal(b1-4)GlcNAc(b1-3)Gal(b1-4)GlcNAc(b1-3)Gal(b1-4)GlcNAc(b1-2)Man(a1-6)]Man(b1-4)GlcNAc(b1-4)GlcNAc
# Outline: as §1
# [24] = biological target: Gal(b1-4)GlcNAc(b1-3)Gal(b1-4)GlcNAc(b1-3)Gal(b1-4)GlcNAc(b1-3)Gal(b1-4)GlcNAc(b1-3)Gal(b1-4)GlcNAc(b1-2)Man(a1-3)[Gal(b1-4)GlcNAc(b1-3)Gal(b1-4)GlcNAc(b1-3)Gal(b1-4)GlcNAc(b1-3)Gal(b1-4)GlcNAc(b1-3)Gal(b1-4)GlcNAc(b1-2)Man(a1-6)]Man(b1-4)GlcNAc(b1-4)GlcNAc
# Outline: as §1
# [25] = biological target: Gal(b1-4)GlcNAc(b1-3)Gal(b1-4)GlcNAc(b1-3)Gal(b1-4)GlcNAc(b1-3)Gal(b1-4)GlcNAc(b1-3)Gal(b1-4)GlcNAc(b1-2)[Gal(b1-4)GlcNAc(b1-3)Gal(b1-4)GlcNAc(b1-3)Gal(b1-4)GlcNAc(b1-3)Gal(b1-4)GlcNAc(b1-3)Gal(b1-4)GlcNAc(b1-6)]Man(a1-6)[Gal(b1-4)GlcNAc(b1-3)Gal(b1-4)GlcNAc(b1-3)Gal(b1-4)GlcNAc(b1-3)Gal(b1-4)GlcNAc(b1-3)Gal(b1-4)GlcNAc(b1-2)Man(a1-3)]Man(b1-4)GlcNAc(b1-4)[Fuc(a1-6)]GlcNAc
# Outline: as §1
# [26] = biological target: Gal3S(b1-4)[Fuc(a1-3)]GlcNAc
# Outline: as §1
# [27] = biological target: Gal3S6S(b1-4)GlcNAc6S
# Outline: as §1
# [28] = biological target: GalNAc(a1-3)Gal
# Outline: as §1
binder,measurement,setting,value
B1,glycan array binding signal (z-score),[1],0.928
same,glycan array binding signal (z-score),[2],-0.028
same,glycan array binding signal (z-score),[3],-0.391
same,glycan array binding signal (z-score),[4],1.14
same,glycan array binding signal (z-score),[5],-0.305
same,glycan array binding signal (z-score),[6],0.541
same,glycan array binding signal (z-score),[7],0.37
same,glycan array binding signal (z-score),[8],0.388
same,glycan array binding signal (z-score),[9],-0.403
same,glycan array binding signal (z-score),[10],0.106
same,glycan array binding signal (z-score),[11],-0.264
same,glycan array binding signal (z-score),[12],0.185
same,glycan array binding signal (z-score),[13],-0.191
same,glycan array binding signal (z-score),[14],-0.331
same,glycan array binding signal (z-score),[15],-0.181
same,glycan array binding signal (z-score),[16],0.074
same,glycan array binding signal (z-score),[17],0.593
same,glycan array binding signal (z-score),[18],-0.036
same,glycan array binding signal (z-score),[19],-0.37
same,glycan array binding signal (z-score),[20],-0.308
same,glycan array binding signal (z-score),[21],-0.142
same,glycan array binding signal (z-score),[22],0.897
same,glycan array binding signal (z-score),[23],0.866
same,glycan array binding signal (z-score),[24],1.25
same,glycan array binding signal (z-score),[25],0.939
same,glycan array binding signal (z-score),[26],-0.081
same,glycan array binding signal (z-score),[27],-0.041
same,glycan array binding signal (z-score),[28],-0.429
